GPR151 activ: activators of human GPR151. Q8TDV0. AID 1508602. 650,000 compounds, 1% hits. PathHunter beta-arrestin GPR151 cells, luminescence. activation, % at 11.2 µM; in the data active means activation above about 4.9%
TEAD-YAP inh: TEAD-YAP interaction inhibition. HEK-TIYL cells, TEAD-Gal4/YAP UAS-luciferase luminescence. inhibition, % at 9.12 µM. 640,000 compounds, 1.4% hits. AID 1259422; in the data active means inhibition above about 32%
MITF primary: inhibitors of human MITF | AlphaScreen MITF homodimerization, bead proximity signal | inhibition, % at 2.6 µM | 650,000 compounds, 0.91% hits; in the data active means inhibition above about 50%
Target sequence (O75030 whole entry, looked up): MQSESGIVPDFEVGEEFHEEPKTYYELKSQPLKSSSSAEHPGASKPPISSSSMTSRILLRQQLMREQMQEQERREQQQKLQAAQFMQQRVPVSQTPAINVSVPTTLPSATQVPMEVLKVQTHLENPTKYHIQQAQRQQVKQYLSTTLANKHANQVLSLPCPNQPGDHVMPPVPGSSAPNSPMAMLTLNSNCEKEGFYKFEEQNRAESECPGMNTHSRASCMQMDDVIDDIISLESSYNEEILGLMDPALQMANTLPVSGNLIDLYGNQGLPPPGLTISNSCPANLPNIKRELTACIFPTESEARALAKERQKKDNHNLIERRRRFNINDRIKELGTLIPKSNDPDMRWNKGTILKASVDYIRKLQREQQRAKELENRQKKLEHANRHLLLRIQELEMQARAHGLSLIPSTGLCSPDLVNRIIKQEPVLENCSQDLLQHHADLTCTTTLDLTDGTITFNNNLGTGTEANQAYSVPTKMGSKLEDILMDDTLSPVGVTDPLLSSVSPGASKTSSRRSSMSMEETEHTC
FBW7 act: activators of human E3 ligase FBW7; normalized activity (activation), % at 26.1 µM; 650,000 compounds, 0.13% hits; Q969H0; AlphaScreen FBW7–phospho-cyclin E peptide binding, activator screen; in the data active means normalized activity above about 1.9%;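 further: purified mutant Fbw7 with reduced substrate affinity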
MITF inh conf: human MITF inhibition, confirmation; 4,700 compounds, 16% hits; inhibition, % at 2.6 µM; AlphaScreen MITF homodimerization, biotin/His-MITF beads; shares compounds with MITF primary;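 active means inhibition above a cutoff derived from the DMSO control wells, cut at about 28% in these data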;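 further: inhibitors lower the bead chemiluminescence by keeping MITF from dimerizing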
AS interf DR: AlphaScreen optical interference, dose response counter-screen; shares compounds with MITF primary; AlphaScreen optical interference counterscreen, cell-free; IC50, µM; 480 compounds, 6% hits; call rule not given here
AS interf ctr: AlphaScreen optical interference, counter-screen; LysRS AlphaScreen counterscreen, signal interference, triplicate; shares compounds with MITF primary; 4,700 compounds, 7.6% hits; inhibition, % at 2.6 µM;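 active means inhibition above a cutoff derived from the DMSO control wells, cut at about 30% in these data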
Large screens that a line does not name were inactive (follow-up assays come after a bar, where shown). Sampled rows, rich in hits. Any-hit rate of the full collection: about 3.5%.

CCOc1ccc(C(NC(C)=O)c2cc(Cl)c3cccnc3c2O)cc1 (stereo unspecified)	none
O=[N+]([O-])c1ccc(CN2CCC(N3CCN(CCO)CC3)CC2)cc1	MITF primary 53 | MITF inh conf inactive | AS interf ctr inactive
c1cn2cc(Cc3nnc4n3CCC4)nc2s1	MITF primary 80 | MITF inh conf inactive | AS interf ctr inactive
O=C(NCCCNCCCNC(=O)c1ccc(/C=N/O)nc1)c1ccc(/C=N/O)nc1	MITF primary 69 | MITF inh conf 49 | AS interf ctr 100
O=C1NC(=O)C(CCCc2ccccc2)(C2CCN(C(=O)Cc3cccc(F)c3)CC2)N1 (stereo unspecified)	MITF primary 50.7 | MITF inh conf inactive | AS interf ctr inactive
CCOC(=O)c1c(NC(=O)CSc2nnc(C)s2)sc2c1CCC2	MITF primary 54.4 | MITF inh conf inactive | AS interf ctr inactive
Cc1ccc2c(c1)-c1c(ssc1=S)C(C)(C)N2C(=O)CSc1n[nH]c(-c2ccccc2)n1	none
CCOc1ccc(NC(=O)c2sc(=S)n(-c3ccc(C)c(C)c3)c2N)cc1	none
O=C(c1ccncc1)N1CCN(Cc2ccccc2Br)CC1	MITF primary 62 | MITF inh conf inactive | AS interf ctr inactive
Cc1c(C(=O)N2CCN(c3ccccc3F)CC2)sc2ncn(CC(=O)N3CC(C)CC(C)C3)c(=O)c12 (stereo unspecified)	none
CCOC(=O)N1CCN(C(=O)C2CCN(Cc3ccccc3OC)CC2)CC1	MITF primary 54 | MITF inh conf inactive | AS interf ctr inactive
CCN(CC)C(=O)C1CCCN(Cc2ccc(C(F)(F)F)cc2)C1 (stereo unspecified)	MITF primary 53.3 | MITF inh conf inactive | AS interf ctr inactive
COc1ccc(S(=O)(=O)Nc2ccc3c(c2)CCC(=O)N3CC(C)C)c(OC)c1	none
CC(C)n1cnc2c(NC3CC3)nc(NCCN3CCOCC3)nc21	none
Cc1ccc(-n2[nH]c(C)c(/C=N/c3ccccn3)c2=O)cc1	none
CC(C)(C)OC(=O)N1C(C(=O)O)CSC1c1cc2c(cc1[N+](=O)[O-])OCO2 (stereo unspecified)	MITF primary 60 | MITF inh conf 72 | AS interf DR inactive | AS interf ctr inactive
CN1CCN(C(CNC(=O)c2ccc(-c3ccccc3)cc2)c2ccsc2)CC1 (stereo unspecified)	MITF primary 55.4 | MITF inh conf inactive | AS interf ctr inactive
O=C(C1CCN(Cc2ccccc2)CC1)N1CCN(Cc2ccccc2)CC1	MITF primary 55 | MITF inh conf inactive | AS interf ctr inactive
N#Cc1ccccc1S(=O)(=O)N1CCN(CC(O)COc2ccccc2F)CC1 (stereo unspecified)	MITF primary 51 | MITF inh conf inactive | AS interf ctr inactive
COc1ccc(N2CCN(Cc3ccc(OC)cc3OC)CC2)cc1	none
O=C(CNC(=O)c1ccccc1)N/N=C/c1ccccc1	none
COc1ccc(CN2CCN(C(=O)c3ccc(F)cc3)CC2)c(OC)c1	none
COc1cc(-c2cnc3ccc(NCC4CC4)nn23)ccc1O	none
O=C(/C=C/c1ccc(F)cc1)c1ccc(N2CCOCC2)cc1	none
C/C=C/c1ccc(OCCCCN2CCN(CC)CC2)c(OC)c1	MITF primary 74 | MITF inh conf inactive | AS interf ctr inactive
COc1ccc(CN2CCN(C(=O)c3ccccc3OC)CC2)cc1OCc1ccccc1	none
O=C(CCc1ccccc1)Nc1nnc(-c2cccs2)s1	MITF primary 55 | MITF inh conf inactive | AS interf ctr inactive
CCOC(=O)c1cccc(NC(=O)C(CCSC)NC(=O)C2CCC(C)CC2)c1 (stereo unspecified)	none
COc1ccc(Cl)cc1C(=O)N/C(=C\c1cccc([N+](=O)[O-])c1)C(=O)Nc1cc(Cl)ccc1Br	none
Cc1sc2ncnc(NCc3ccc(Cl)cc3)c2c1C	none
O=[N+]([O-])c1cc(Cl)ccc1S(=O)(=O)Nc1ccc(I)cc1	none
CCOC(=O)C1=C(C)N=c2s/c(=C\c3cc(Cl)c(OC)c(OC)c3)c(=O)n2C1c1ccc(OCC)cc1 (stereo unspecified)	MITF primary 51 | MITF inh conf inactive | AS interf ctr inactive
CSc1ccc(CN2CCN(C(=O)C(c3ccccc3)c3ccccc3)CC2)cc1	MITF primary 53 | MITF inh conf inactive | AS interf ctr inactive
Brc1c(OCCCCn2ccnc2)ccc2ccccc12	MITF primary 78.0 | MITF inh conf inactive | AS interf ctr inactive
O=C(CNCc1ccc2c(c1)OCO2)Nc1ccc(N2CCCC2)cc1	MITF primary 62 | MITF inh conf inactive | AS interf ctr inactive
Cc1cc(C)nc(Nc2ccc(C)c([N+](=O)[O-])c2)n1	none
Cc1ccc(Nc2ccc3nonc3c2[N+](=O)[O-])cc1C	none
O=[N+]([O-])c1c(N2CCCCC2)ncnc1N1CCCCC1	none
CC(=O)NCCNC(=O)Cc1c(Cl)cccc1Cl	none
CC1C2CC(C(C(Nc3ccccc3)c3ccccc3)C2O)C1(C)C (stereo unspecified)	none
COc1cc(OC)c(OC)cc1CN1CCN(c2ccc(F)cc2)CC1	none
Cc1ccc([N+](=O)[O-])c(OCCOCCN2CCN(Cc3ccccc3)CC2)c1	MITF primary 70.1 | MITF inh conf inactive | AS interf ctr inactive
O=C(Cc1cccs1)N1CCN(c2ccc(-c3ccccn3)nn2)CC1	MITF primary 68.2 | MITF inh conf 51.4 | AS interf ctr 100.5
O=C(NC1CCCCC1)C1CCC(=O)N1C1CCCC1 (stereo unspecified)	none
CCN(CC)c1nc(NCCOc2ccccc2)nc(Nc2cccc(N(C)C)c2)n1	MITF primary 60.7 | MITF inh conf inactive | AS interf ctr inactive
COc1ccc(C(=O)CC2(O)C(=O)N(CCc3ccccc3)c3ccccc32)c(OC)c1 (stereo unspecified)	none
O=C(CNCCCN1CCOCC1)Nc1ccccc1N1CCCCCC1	MITF primary 71 | MITF inh conf inactive | AS interf ctr inactive
CCCOc1ccc(/C(O)=C2\C(=O)C(=O)N(CCCN3CCOCC3)C2c2ccccc2F)c(C)c1 (stereo unspecified)	none
c1ccc(-c2cc3c(NCCCN4CCOCC4)ncnc3s2)cc1	MITF primary 61 | MITF inh conf inactive | AS interf ctr inactive
COc1ccc(CN2CCN(S(=O)(=O)c3ccc(Cl)cc3)CC2)c(OC)c1OC	none
O=C(C1CCNCC1)N1CCN(Cc2ccc3c(c2)OCO3)CC1	MITF primary 56.5 | MITF inh conf inactive | AS interf ctr inactive
COc1ccc(-c2c(C)oc3cc(OCC(N)=O)ccc3c2=O)cc1OC	MITF primary 61.3 | MITF inh conf inactive | AS interf ctr inactive
CC(Oc1ccc(O)cc1)(P(=O)(O)O)P(=O)(O)O	MITF primary 96.6 (no result: TEAD-YAP inh) | MITF inh conf 96.0 | AS interf DR inactive | AS interf ctr inactive
CN(C)c1ccc(/C=C/C=N/n2cnnc2)cc1	none
Cn1nnc(-c2ccc(Nc3nccc(-c4ccc5nc(C6CC6)[nH]c(=O)c5c4)n3)cc2)n1	MITF primary 63 | MITF inh conf 39 | AS interf DR inactive | AS interf ctr inactive
Cc1cc(C2C(C#N)=C(N)N(c3ccccc3Cl)C3=C2C(=O)CC(c2ccccc2)C3)c(C)s1 (stereo unspecified)	MITF primary 57 | MITF inh conf inactive | AS interf ctr inactive
CC1(C)CC(=O)C2=C(C1)NC(=O)CC2c1ccc(F)cc1 (stereo unspecified)	none
O=C(CCn1ncc2ccccc21)N1CCc2c(nc(N3CCOCC3)[nH]c2=O)C1	none

Bioassay records from PubChem BioAssay.
